The source of these data is PubChem BioAssay (EPA / NIEHS).

Active and inactive are the calls of the source. The calls were made as follows: active = hit-call score of the fitted dose curve at least 0.9, where 1 is the maximum; inactive = score below 0.9.

Test [1] is described as follows: APR_HepG2_CellLoss_72hr: Apredica 72-hour HepG2 Assay for Cell Loss (AID 2282915). As to conditions: high-content imaging. The method, boiled down: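 HepG2 cells exposed 72 h to compound at 0.39–200 uM (10 concentrations, duplicate) in 0.5% DMSO. Fixed with 3.7% formaldehyde and Hoechst 33342-stained. Imaged at 20x; nuclear count gives cell number, fitted bidirectionally versus DMSO.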

Test [2] in a line: APR_HepG2_P-H2AX_72hr: Apredica 72-hour HepG2 Assay for H2AX Phosphorylation (AID 2282916).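 Also: phospho-histone H2A.x immunostain intensity per cell marking DNA damage.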 The note with it: imaging, actives raise or lower the signal. The method, boiled down:
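Readout: phospho-H2A.x immunofluorescence (FITC secondary) plus Hoechst nuclear stain, high-content imaging at 20x, six fields/well. HepG2, 72 hr compound exposure, 0.39–200 uM, final DMSO 0.5% v/v. Gain or loss fitted relative to DMSO baseline.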

The nature of test [3]: APR_HepG2_MitoticArrest_72hr: Apredica 72-hour HepG2 Assay for Mitotic Arrest (AID 2282918). The note with it: high-content imaging, actives raise or lower the signal. The method, boiled down: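 Using high-content imaging of fixed HepG2 cells, phospho-histone H3 signal was measured following a 72 hr incubation with ten-point compound dilutions up to 200 uM. DMSO served as the negative control and baseline for bidirectional curve fitting.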

Test [4] can be described thus: APR_HepG2_MicrotubuleCSK_72hr: Apredica 72-hour HepG2 Assay for Microtubule CSK Stabilty (AID 2282919). As to conditions: HepG2 microtubule cytoskeleton, high-content imaging, actives raise or lower the signal. The method, boiled down:
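HepG2, 72 hr cmpd exposure, 0.39–200 uM (10 pts, duplicate), 0.5% DMSO. 3.7% formaldehyde fix, 0.5% Triton perm, anti-alpha-tubulin/Cy5 plus Hoechst. HCS fluorescence intensity; bidirectional fit vs DMSO baseline; taxol as positive control.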

Test [5] in a line: APR_HepG2_P-H2AX_24hr: Apredica 24-hour HepG2 Assay for H2AX Phosphorylation (AID 2282920). The note with it: high-content imaging, actives raise or lower the signal. The method, boiled down:
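Human HepG2 liver cells, treated 24 hr with test chemicals (0.39–200 uM, final DMSO 0.5% v/v), are fixed and co-stained for phospho-H2A.x and c-Jun with Hoechst. Imaged intensity is fitted in both directions against DMSO controls.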

The nature of test [6]: APR_HepG2_StressKinase_72hr: Apredica 72-hour HepG2 Assay for Stress Kinase (AID 2282921). As to conditions: HepG2 stress kinase (phospho-c-Jun) imaging, actives raise or lower the signal. The method, boiled down: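 Phospho-c-Jun immunofluorescence measured by high-content imaging at 20x, six fields per well; bidirectional curve fitting against DMSO as baseline. Dosing: 0.39–200 uM, 72 h, 0.5% DMSO final.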

Test [7] in a line: APR_HepG2_p53Act_72hr: Apredica 72-hour HepG2 Assay for p53 Activation (AID 2282923).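 Also: average cellular p53 protein immunofluorescence intensity in HepG2 cells.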 The note with it: high-content imaging, actives raise or lower the signal. The gist of the method:
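Readout: p53 immunofluorescence quantified by automated high-content imaging at 20x, six fields per well, nuclei located via Hoechst. Dosing ran 72 hr over ten concentrations from 0.39 to 200 uM; bidirectional curve fitting against DMSO baseline.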

Test [8] in a line: APR_HepG2_MitoMass_72hr: Apredica 72-hour HepG2 Assay for Mitochondrial Mass (AID 2282924).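 Also: MitoTracker Red CMXRos stain intensity per cell imaged as mitochondrial mass.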 The note with it: high-content imaging, actives raise or lower the signal. The method, boiled down:
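Read-out: MitoTracker Red fluorescence intensity from automated imaging (20x, six fields per well) in human HepG2 liver cells. Dosing ran 72 hr, 0.39–200 uM, 0.5% DMSO; bidirectional curve fitting versus DMSO baseline.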

Test [9] in a line: APR_HepG2_NuclearSize_72hr: Apredica 72-hour HepG2 Assay for Nuclear Size (AID 2282925). The note with it: high-content imaging, actives raise or lower the signal. The gist of the method: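 Read-out: nuclear diameter from Hoechst 33342 images (ArrayScan, 20x, six fields/well), via cell-cycle image analysis. HepG2 were dosed 0.39–200 uM for 72 hr in 0.5% DMSO. Bidirectional fit relative to DMSO.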

Test [10] in a line: ATG_CRE_CIS: Attagene CIS-FACTORIAL HepG2 Assay for human cAMP Responsive Element (CRE) binding protein 3 (AID 2282926). As to conditions: HepG2 CRE cis-reporter, Attagene multiplexed mRNA; actives raise or lower the signal. The method, boiled down: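 Liver-derived HepG2, transfected with a CRE-containing reporter panel, exposed 24 h; transcript levels sized and quantified by capillary electrophoresis of labelled amplicons; signal changes either way referenced to vehicle.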

Test [11] concerns the target CCAAT/enhancer-binding protein beta (Homo sapiens) (UniProt P17676). In words: ATG_C_EBP_CIS: Attagene CIS-FACTORIAL HepG2 Assay for human CCAAT/Enhancer Binding Protein (C/EBP) beta (AID 2282927). As to conditions: HepG2 Attagene cis-factorial transcription factor reporter; actives raise or lower the signal. The gist of the method: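 HepG2 transiently transfected with multiplexed reporter units under cis-regulatory promoters reporting endogenous C/EBPb activity. After 24 h exposure, reporter mRNA assayed by RT-PCR, fluorescent labelling, HpaI digestion and capillary electrophoresis; bidirectional fitting versus DMSO.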

Test [12] in a line: ATG_CMV_CIS: Attagene CIS-FACTORIAL HepG2 Assay for human CMV (Internal Marker) (AID 2282928).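 Also: endpoint acts as a background internal control marker rather than a target.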 As to conditions: HepG2 CMV promoter reporter, transcription factor profiling; actives raise or lower the signal. The method, boiled down: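 Bidirectional fits against DMSO are applied to reporter mRNA, read by RT-PCR with capillary electrophoresis, from HepG2 cells exposed 24 h. The endpoint serves as an internal CMV background marker within the cis-factorial reporter panel.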

The nature of test [13]: ATG_DR4_LXR_CIS: Attagene CIS-FACTORIAL HepG2 Assay for human Liver X Receptor (LXR), DR4 submotif (AID 2282929). As to conditions: HepG2 Attagene DR4 cis-reporter, mRNA transcription; actives raise or lower the signal. The gist of the method: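 HepG2, transient MRTU transfection, cis-element (DR4) promoter; 24 h compound exposure; total RNA → oligo(dT) RT → PCR → 6-FAM primer extension → HpaI cut → CE. Gain/loss vs DMSO, bidirectional fit.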

Test [14] has as its target Aryl hydrocarbon receptor (Homo sapiens) (UniProt P35869). In words: ATG_Ahr_CIS: Attagene CIS-FACTORIAL HepG2 Assay for human Aryl Hydrocarbon Receptor (Ahr) (AID 2282930). As to conditions: HepG2 AhR cis-factorial reporter transcription; actives raise or lower the signal. The gist of the method:
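HepG2 cells transiently transfected with cis-element-driven multiplexed reporter units; endogenous AhR activity read as reporter mRNA 24 h after dosing, via RT-PCR, 6-FAM labelling, HpaI digestion and capillary electrophoresis. Bidirectional fit relative to DMSO.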

Test [15] can be described thus: ATG_AP_1_CIS: Attagene CIS-FACTORIAL HepG2 Assay for human Activator Protein 1 (AP-1) (AID 2282931). As to conditions: HepG2 Attagene cis-factorial AP-1 reporter mRNA; actives raise or lower the signal. The gist of the method:
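Transient MRTU transfection of HepG2 → 24 h chemical treatment → RNA isolation, RT-PCR, 6-FAM labelling, HpaI digest → capillary electrophoresis. Fit: bidirectional, DMSO negative control.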

The nature of test [16]: ATG_BRE_CIS: Attagene CIS-FACTORIAL HepG2 Assay for human Bone Morphogenetic Protein (BMP) Response Element (BRE) (AID 2282933). The note with it: HepG2 BMP response element reporter, Attagene transcription factor profiling; actives raise or lower the signal. The gist of the method: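 A HepG2 multiplex reporter system measured inducible reporter mRNA 24 h post-dosing. Detection: RT-PCR, 6-FAM primer extension, HpaI digestion, capillary electrophoresis. Activity fitted bidirectionally relative to DMSO.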

Test [17] deals with Retinoic acid receptor alpha (Homo sapiens) (UniProt P10276). Kind of test: ATG_DR5_RAR_CIS: Attagene CIS-FACTORIAL HepG2 Assay for human Retinoic Acid Receptor Alpha (RARE), DR5 submotif (AID 2282934).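 As to AC50: reporter responds to endogenous RAR alpha beta and gamma in HepG2 not RARA alone.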 As to conditions: HepG2 Attagene cis-factorial RARE DR5 reporter, mRNA; actives raise or lower the signal. The gist of the method:
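HepG2 cells transiently transfected with multiplexed reporter units; DR5 cis-element drives reporter through endogenous transcription factors. After 24 h dosing, reporter mRNA quantified by RT-PCR, fluorescent labeling, HpaI digestion and capillary electrophoresis; bidirectional fitting versus DMSO.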

A short description of test [18]: APR_HepG2_StressKinase_24hr: Apredica 24-hour HepG2 Assay for Stress Kinase (AID 2282922). The note with it: HepG2 stress kinase (phospho-c-Jun) imaging, actives raise or lower the signal. The method, boiled down:
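Read-out: phospho-c-Jun immunofluorescence (Cy3 secondary) quantified by high-content imaging at 20x, nuclei defined by Hoechst 33342. Human HepG2 liver cells dosed 24 hr, 0.39–200 uM, DMSO 0.5% v/v; gain or loss of signal fitted relative to DMSO.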

Test [19] in a line: ATG_AP_2_CIS: Attagene CIS-FACTORIAL HepG2 Assay for human Activator Protein 2 (AP-2) (AID 2282932). The note with it: HepG2 AP-2 cis-reporter, Attagene transcription factor profiling; actives raise or lower the signal. The gist of the method: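 Read-out: fluorescent reporter mRNA via RT-PCR and capillary electrophoresis, 24 h post-dose in transiently transfected HepG2. Endogenous factors drive cis-promoter reporters; gain or loss of signal fitted bidirectionally against DMSO.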

Retinoic acid receptor alpha (Homo sapiens), sequence (P10276 whole entry, looked up): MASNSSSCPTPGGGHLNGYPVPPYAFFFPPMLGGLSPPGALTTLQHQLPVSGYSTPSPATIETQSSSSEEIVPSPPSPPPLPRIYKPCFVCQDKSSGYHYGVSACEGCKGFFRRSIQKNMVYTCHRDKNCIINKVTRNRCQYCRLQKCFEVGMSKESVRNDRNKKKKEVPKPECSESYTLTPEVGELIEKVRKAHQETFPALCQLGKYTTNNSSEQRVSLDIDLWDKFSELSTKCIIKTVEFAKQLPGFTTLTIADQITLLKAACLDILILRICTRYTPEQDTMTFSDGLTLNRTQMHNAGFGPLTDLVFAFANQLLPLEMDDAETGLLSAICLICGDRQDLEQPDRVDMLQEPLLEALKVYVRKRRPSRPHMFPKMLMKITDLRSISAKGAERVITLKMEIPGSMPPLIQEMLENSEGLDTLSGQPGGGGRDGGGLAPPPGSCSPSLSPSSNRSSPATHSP
CCAAT/enhancer-binding protein beta (Homo sapiens), sequence (P17676 whole entry, looked up): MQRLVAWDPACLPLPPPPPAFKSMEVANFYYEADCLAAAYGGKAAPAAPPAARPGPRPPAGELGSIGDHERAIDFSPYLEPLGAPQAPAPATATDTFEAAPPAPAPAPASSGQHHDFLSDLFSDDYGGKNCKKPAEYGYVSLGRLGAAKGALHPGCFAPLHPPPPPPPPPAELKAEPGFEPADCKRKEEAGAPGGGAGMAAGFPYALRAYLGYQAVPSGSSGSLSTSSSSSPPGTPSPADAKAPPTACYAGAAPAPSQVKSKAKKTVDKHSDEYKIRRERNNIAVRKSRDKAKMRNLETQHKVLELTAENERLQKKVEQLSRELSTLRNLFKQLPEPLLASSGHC
Aryl hydrocarbon receptor (Homo sapiens), sequence (P35869 whole entry, looked up): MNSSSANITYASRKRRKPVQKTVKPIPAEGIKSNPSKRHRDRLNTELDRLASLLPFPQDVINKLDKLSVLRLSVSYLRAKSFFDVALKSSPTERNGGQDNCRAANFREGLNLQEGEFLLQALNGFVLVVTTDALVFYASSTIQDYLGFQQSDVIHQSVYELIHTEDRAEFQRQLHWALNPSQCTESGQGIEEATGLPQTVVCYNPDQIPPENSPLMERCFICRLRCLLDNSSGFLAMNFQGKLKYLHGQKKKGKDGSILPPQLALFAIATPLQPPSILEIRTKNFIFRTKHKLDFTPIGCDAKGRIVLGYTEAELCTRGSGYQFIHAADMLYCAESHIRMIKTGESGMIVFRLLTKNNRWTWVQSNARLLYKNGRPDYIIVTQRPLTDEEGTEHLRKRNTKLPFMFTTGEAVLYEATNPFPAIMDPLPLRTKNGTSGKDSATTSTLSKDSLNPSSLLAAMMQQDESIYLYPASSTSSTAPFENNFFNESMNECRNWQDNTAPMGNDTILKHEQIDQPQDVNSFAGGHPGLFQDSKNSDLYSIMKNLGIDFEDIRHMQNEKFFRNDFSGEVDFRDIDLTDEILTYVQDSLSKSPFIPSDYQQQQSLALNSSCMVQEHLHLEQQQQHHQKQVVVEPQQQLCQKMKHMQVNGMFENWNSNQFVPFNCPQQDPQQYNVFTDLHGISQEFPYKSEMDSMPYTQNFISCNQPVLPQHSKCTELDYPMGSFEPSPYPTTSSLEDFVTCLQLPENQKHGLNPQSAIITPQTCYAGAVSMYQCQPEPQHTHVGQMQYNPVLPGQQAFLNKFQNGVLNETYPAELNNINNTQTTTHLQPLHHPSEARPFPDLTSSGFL

Usually AC50 stands for the concentration giving half of the maximal activity seen. For the compound `COC(=O)N(C(=O)N1CO[C@@]2(C(=O)OC)Cc3cc(Cl)ccc3C2=N1)c1ccc(OC(F)(F)F)cc1`, the outcome in test [1], in test [2], in test [3], in test [4], in test [5] and in test [6] was inactive. Further, the compound was called inactive in test [7], in [8], in [9], in test [11], in test [12] and in test [14]. Also, in test [17], the compound was called inactive. For the same compound, the AC50 in test [10] was 0.67 µM (active); in [13], 13.8 µM (active); in test [15] it was 4.67 µM (active); in test [16] it was 2.96 µM (active).

On to `Nc1c(Cl)c(Cl)nc(C(=O)O)c1Cl`, for which the compound was called inactive in test [1], in [2], in [3], in test [5], in test [6] and in test [18]. The result in test [8], in test [9], in test [10], in test [11], in test [12] and in [13] was inactive. The result in test [15] and in test [16] was inactive. In test [14], the half-maximal activity concentration (AC50) was 31.3 µM (active).

For `COc1cc(OC)nc(NC(=O)NS(=O)(=O)c2ncccc2OCC(F)(F)F)n1`, the compound was called inactive in [1], in test [2], in test [3], in test [5], in [6] and in test [8]. Also, the compound was classed as inactive in [10], in [12], in [13], in test [14], in [15] and in test [19]. Moreover, in [16], the outcome was inactive.

Consider `CCCCC(C#N)(Cn1cncn1)c1ccc(Cl)cc1` (stereo not given), for which the AC50 in [1] is 103 µM (active). Besides, the outcome in [2], in [3], in [5], in test [6], in [8] and in test [10] was inactive. Further, the compound was classed as inactive in test [12], in [13], in test [14], in [15], in [16] and in test [17].

Turning to `Cc1cnc(C2=NC(C)(C(C)C)C(=O)N2)c(C(=O)O)c1` (stereo not given), the compound was classed as inactive in test [1], in test [2], in test [3], in test [4], in test [5] and in [6]. Moreover, the compound was classed as inactive in test [7], in test [8], in [10], in test [11], in [12] and in [13]. Further, the compound was classed as inactive in [14], in test [15] and in test [16]. For the same compound, the AC50 in [17] was 35.4 µM (active).

Regarding `O=C(Nc1ccccc1-c1ccc(Cl)cc1)c1cccnc1Cl`, the outcome in [1], in test [2], in [3], in [5], in [6] and in test [18] was inactive. Moreover, the outcome in [7], in [8], in [9], in [10], in test [12] and in [13] was inactive. The outcome in [14], in test [15], in [16] and in test [17] was inactive.
